# PubChem BioAssay (EPA / NIEHS)
# The source made the active and inactive calls. How the source made its calls: active means hit-call score of the fitted dose curve at least 0.9, where 1 is the maximum; inactive means score below 0.9.
# Read-out: Monokine induced gamma interferon (MIG), CXCL9 (gene 4283)
# Assay: BSK_hDFCGF_MIG: BioMAP Diversity Plus: hDFCGF Assay for Monokine induced gamma interferon (MIG) Biomarker Activity (AID 2283063)
# Conditions: primary human foreskin fibroblasts; actives raise or lower the signal
# Experimental: BSK_hDFCGF is a cell-based, multiplexed-readout assay that uses foreskin fibroblast, a human skin primary cell, with measurements taken at 24 hours after chemical dosing in a 96-well plate.BSK_hDFCGF_MIG is an assay component measured in the BSK_hDFCGF assay. It measures MIG antibody related to regulation of gene expression using ELISA technology.Data from the assay component BSK_hDFCGF_MIG was analyzed into 1 assay endpoint. This assay endpoint, BSK_hDFCGF_MIG, was analyzed with bidirectional fitting relative to DMSO as the negative control and baseline of activity. Using a type of binding reporter, gain or loss-of-signal activity can be used to understand changes in the signaling as they relate to the gene CXCL9. Furthermore, this assay endpoint can be referred to as a primary readout, because this assay has produced multiple assay endpoints where this one serves a signaling function. To generalize the intended target to other relatable targets, this assay endpoint is annotated to the cytokine intended target family, where the subfamily is chemotactic factor.
# The levels of cell surface (or secreted, indicated by the prefix "s") biomarker endpoints were measured by ELISA. Overt cytotoxicity to cells in confluent adherent cultures (all systems other than the BT system) was assessed by measuring total protein levels using sulforhodamine B (SRB) staining in parallel cultures at the time of biomarker measurements, indicated as SRB endpoints. For proliferation assays for adherent cell types, individual cell types are cultured at sub-confluence and relative cell numbers quantified by SRB staining at time points optimized for each system (48 h: 3C and CASM3C systems; 72 h: BT and HDF3CGF systems; 96 h: SAg system). SRB was performed by staining cells with 0.1% SRB after fixation with 10% TCA and reading wells at 560 nm.Viability and proliferation of PBMC (T cells) was quantified by Alamar Blue reduction for the SAg and BT systems. For PBMC viability (referred to as PBMC Cytotoxicity within the assay endpoint names), cells were plated (75,000/well in a 96-well plate) and then chemical samples added for 1 h before addition of activators, SEB and TSST-1 (20 ng/mL final concentration each). Cells were incubated for 90 h. Then, Alamar Blue (20 uL/well) (Invitrogen, Cat DAL1100) was added for 6 h, and the plates were read with a fluorescence microplate reader at 546/580 nm (excitation/emission). For PBMC proliferation, cells were plated and activated as above but incubated for only 16 h prior to addition of Alamar Blue. Plates were read after 6 h.
SMILES,outcome,AC50
NC(=O)NN=Cc1ccc([N+](=O)[O-])o1,inactive,
CC(C)CCCCCCOC(=O)C1CCCCC1C(=O)OCCCCCCC(C)C (stereo not given),inactive,
OCc1c[nH]c2ccccc12,inactive,
COc1cc(C(C)C)c2c(c1)S(=O)(=O)N(COc1cc(=O)n3cccc(OCCN4CCCCC4)c3n1)C2=O,,5.41 µM (active)
NCC(F)(F)C(F)(F)C(F)(F)C(F)(F)F,inactive,
OCC(CO)(CO)CO,inactive,
Cc1ncc([C@@H](CCCCCCc2ccc3c(n2)NCCC3)CC(=O)O)cn1,inactive,
OCCC(F)(F)C(F)(F)C(F)(F)C(F)(F)F,inactive,
O=C(O)c1ccc2c(c1)nc(C(=O)NC1CCN(C3CC3)CC1)n2Cc1cc(-c2ccc(Cl)s2)on1,inactive,
Cn1c(=O)c2[nH]cnc2n(C)c1=O,inactive,
CCOc1ccc2[nH]cc(C(=O)NCc3ccccc3)c(=O)c2n1,inactive,
CCCCC(CC)C(=O)OCCOCCOCCOC(=O)C(CC)CCCC (stereo not given),inactive,
CC(C)C(=O)Nc1ccc([N+](=O)[O-])c(C(F)(F)F)c1,inactive,
O=S(=O)(O)c1ccc(N=Nc2c(O)ccc3cc(S(=O)(=O)O)ccc23)cc1,inactive,
CC(C)c1nnc2ccc(-c3ocnc3-c3cc(F)ccc3F)cn12,inactive,
C[C@]12C=CC(=O)C=C1CC[C@H]1[C@@H]3C[C@@H](O)[C@](O)(C(=O)CO)[C@@]3(C)C[C@H](O)[C@@]12F,inactive,
FC(F)(F)C(F)(F)C(F)(F)C(F)(F)C(F)(F)C(F)(F)I,inactive,
Nc1ccn([C@@H]2O[C@H](CO)[C@@H](O)[C@@H]2O)c(=O)n1,inactive,
C[C@@H](Oc1ccc(CNC(=O)c2cccnc2Oc2ccc3c(c2)OCO3)c(F)c1)C(=O)O,inactive,
NC(=O)N1c2ccccc2C=Cc2ccccc21,inactive,

SMILES,outcome,AC50
C=CN1CCCC1=O,inactive,
CC[C@H](C)C(=O)O[C@H]1C[C@H](O)C=C2C=C[C@H](C)[C@H](CC[C@@H](O)C[C@@H](O)CC(=O)O)[C@H]21,inactive,
Cc1nccn1-c1ccc(Sc2cccc(C3(C(N)=O)CCOCC3)c2)cc1,,6.44 µM (active)
CCCCCCOC(=O)CC(CC(=O)OCCCCCC)(OC(=O)CCC)C(=O)OCCCCCC,inactive,
CCOC(N)=O,inactive,
NNC(=O)c1ccncc1,inactive,
CC(=O)c1ccccc1,inactive,
O=c1[nH]cnc2c1ncn2[C@H]1CC[C@@H](CO)O1,inactive,
C=CCc1cc(S(=O)(=O)c2ccc(O)c(CC=C)c2)ccc1O,,30.7 µM (active)
FC(F)=C(F)C(F)(F)C(F)(F)C(F)(F)C(F)(F)C(F)(F)C(F)(F)F,inactive,
CCCC(CCC)C(=O)O,inactive,
OC[C@H]1O[C@@](CO)(O[C@H]2O[C@H](CO)[C@@H](O)[C@H](O)[C@H]2O)[C@@H](O)[C@@H]1O,inactive,
CCCCN1C(=O)[C@@H]([C@H](O)C2CCCCC2)NC(=O)C12CCN(Cc1ccc(Oc3ccc(C(=O)O)cc3)cc1)CC2,inactive,
NC(N)=O,inactive,
FC(F)C(F)(F)COCC1CO1 (stereo not given),inactive,
c1ccc2cc3ccccc3cc2c1,inactive,
CC(C)CC(C)O (stereo not given),inactive,
NC(=O)N(O)[C@@H]1COc2cc(OCc3ccccc3)ccc21,inactive,
CCc1cccc(CC)c1N,inactive,
Cc1cccc(O)c1C,inactive,
